Assay outcomes: PubChem BioAssay, National Center for Advancing Translational Sciences (NCATS)
BAZ2B inh: inhibitors of human BAZ2B bromodomain. AlphaScreen BAZ2B-H3K14Ac peptide displacement. Q9UIF8. Potency, µM (doses to about 114 µM), usual class: inhibitors. 360,000 compounds, 4.4% hits; further: nearly all actives have a fitted effect of over 60% in size
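Complex of BAZ2B and biotin-H3K14Ac (50 nM apiece) forms over 30 min at RT, then faces library compounds up to 110 uM for another 30 min; AlphaScreen beads added, 20 min dark incubation, luminescence read.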
Sfp inh: inhibitors of Bacillus subtilis Sfp phosphopantetheinyl transferase. Biochemical Sfp PPTase activity, qHTS. Potency, µM, hits mostly inhibitors. Q9F4F7. AID 1490. 310,000 compounds, 3.5% hits;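 further: the enzyme is Sfp with the accession as filed and its product quenches rhodamine fluorescence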
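Reaction rates are the 30-min fluorescence difference (ex 525, em 598 nm) in wells containing 15 nM Sfp, 5 uM rhodamine-CoA and 12.5 uM BHQ-2-YbbR at pH 7.6 with 10 mM MgCl2.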
G9a block: blocks human histone lysine methyltransferase G9a; Q96KQ7; G9a H3K9 monomethylation, AlphaScreen, 2 h; Potency, µM (highest dose often 102 µM), hits mostly inhibitors; 350,000 compounds, 8.8% hits; AID 504332; further: nearly all actives have a fitted effect of over 75% in size
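Enzyme 20 nM + cpd, 15 min RT; add b-H3K9 pep 500 nM / SAM 20 uM; 2 h RT; anti-H3K9me1 Ab 0.5 ug/mL + SA donor / anti-rabbit acceptor beads 20 ug/mL each, 10 min; AlphaScreen read.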
JMJD2A Tudor: inhibitors of human JMJD2A Tudor domain. O75164. AlphaScreen JMJD2A-Tudor / H3K4me3 peptide binding. Potency, µM (series often up to 114 µM), hits mostly inhibitors. 390,000 compounds, 4.4% hits; further: nearly all actives have a fitted effect of over 50% in size
HP1b chromo inh: inhibitors of HP1-beta chromodomain binding to methylated histone tails. P83916. AlphaScreen HP1-beta / biotin-H3K9me3 peptide binding. Potency, µM (highest dose often 114 µM), hits mostly inhibitors. 390,000 compounds, 0.56% hits. AID 540317; further: nearly all actives have a fitted effect of over 70% in size
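AlphaScreen: HP1-beta (50 nM) preformed 30 min with biotin-H3(1-18)K9me3 peptide (50 nM) in PBS pH 7.4, 0.01% Tween-20. Compound added for 30 min at RT, then streptavidin donor/nickel chelate acceptor beads (10 ug/mL) for 30 min.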
12-LOX inh: ALOX12 (human) lipoxygenase inhibition | purified 12hLO, xylenol orange hydroperoxide absorbance | 580,000 compounds, 1.1% hits | Potency, µM (titrated, usually from 108 µM), hits mostly inhibitors | P18054
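Purified human 12hLO (150 nM final) in 25 mM Hepes, 0.01% Triton X-100, pH 7.0 was preincubated 15 min at room temperature with compound. Then 40 uM arachidonic acid was added, 30 min. Hydroperoxide was read by Fe-XO absorbance ratio 573/405 nm.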
Hits are given with their value; i = inactive; ? = inconclusive; nt = no result shown; [ ] = remark or other dose. Compounds with a hit are over-represented: about 8.7% of the library has one in this group of screens. The call rests on the fitted dose curve; in most records, active means well fitted curve in the direction sought with a large enough effect; inconclusive means small, poorly fitted or top-dose-only effect, or another doubt; inactive means no such curve, though single readings can be large; an effect the other way counts as inactive or inconclusive.

SMILES | BAZ2B inh | Sfp inh | G9a block | JMJD2A Tudor | HP1b chromo inh | 12-LOX inh
CCCCOc1ccc(/C(O)=C2/C(=O)C(=O)N(Cc3cccnc3)C2c2ccncc2)c(C)c1 (stereo unspecified) | i | i | 45µM | i | i | i
COc1cc(/C=C(\C#N)C(=O)Nc2cccc(C(=O)O)c2)ccc1OCc1ccc(F)cc1 | i | i | ? | i | i | i
CC(=O)c1ccc(S(=O)(=O)Nc2ccc(N3CCOCC3)cc2)cc1 | i | i | 28µM | i | i | ?
CC(=O)N1CCNc2cc(Nc3ccc(F)cc3)ncc2C1 | nt | nt | nt | nt | nt | i
CCOC(=O)c1c(NC(=O)c2c(C)noc2C)sc2c1CCCCC2 | i | 56.2µM | i[0.501 µM] | i | i | nt
CC(C)c1cc(C(=O)Nc2ccc(NC(N)=O)cc2)c2ccccc2n1 | nt | nt | nt | nt | nt | i
Cn1nc(C(=O)Nc2nc3ccccc3[nH]2)ccc1=O | ? | i | 31.6µM | i | i | i
CCC(C)c1ccc(NC(=S)Nc2ccc(OC)cc2C)cc1 (stereo unspecified) | i | i | 4.5µM | i | i | ?
COC(=O)c1ccc2nc(C)c(C)nc2c1 | i | i | i | i | i | i
NC(=O)C1CCN(C(=O)C2CCN(S(=O)(=O)Cc3ccccc3Cl)CC2)CC1 | nt | nt | nt | nt | nt | i
CCOc1ccc(N/N=C(/C#N)C(N)=O)cc1 | i | i | ? | i | i | ?
CN1N=C(C(=O)N2CCOC(Cc3cccc4ccccc34)C2)CCC1=O (stereo unspecified) | nt | nt | nt | nt | nt | i
COc1ccc([N+](=O)[O-])cc1NC(=O)C1C2C=CC(C2)C1C(=O)O (stereo unspecified) | i | i | ? | i | i | ?
O=C(O)c1cccc2cccc(-c3c4ccc(=O)c(O)c-4oc4c(O)c(O)ccc34)c12 | nt | nt | nt | 0.79µM | ? | 6.3µM
CCCC(=O)N1CCCN(C(C)C(=O)Nc2ccc(F)c(F)c2)CC1 (stereo unspecified) | nt | nt | nt | nt | nt | i
O=C(CCC(=O)c1ccc(Cl)cc1)OCC(=O)c1ccc(OCc2ccccc2)cc1 | nt | nt | nt | nt | nt | i
O=C(CCN1CCN(C(=O)c2ccccc2)CC1)c1ccc(Br)cc1 | i | i | 32µM | i | i | i
S=C(NCc1ccc(Cl)cc1)Nc1ccc(Nc2ccccc2)cc1 | nt | nt | nt | nt | nt | 17.8µM
Cc1ccc(S(=O)(=O)N2[C@@H]3CC[C@H]2CC(NC(=O)c2ccncc2)C3)c(C)c1 (stereo partly specified) | nt | nt | nt | nt | nt | 18µM
CCOc1ccc(NC2SC(=O)N(Cc3ccccc3)C2=O)cc1 (stereo unspecified) | ? | nt | 11.2µM | ? | i | i
O=C1COc2ccc(C(=O)CSc3nnc(Cc4cccs4)n3-c3ccccc3)cc2N1 | i | i | 79µM | i | i | i
COc1ccc(C2CC(=O)N(CCCN(C)CCc3ccc(OC)c(OC)c3)C2)cc1 (stereo unspecified) | 89.1µM | ? | ? | 100µM | ? | ?
CCc1nc(NC(CCn2cncn2)c2ccccc2)c2cnn(C)c2n1 (stereo unspecified) | nt | nt | nt | nt | nt | i
CCOC(=O)c1ccc(NC(=O)c2c(NCc3cc(OC)ccc3OC)sc3c2CCC3)cc1 | i | nt | 5µM | i | i | i
Cc1ccc(CN2CCN(/N=C/c3ccc(C(=O)O)cc3)CC2)c(C)c1 | ? | i | ? | i | i | i
SMILES | BAZ2B inh | Sfp inh | G9a block | JMJD2A Tudor | HP1b chromo inh | 12-LOX inh
COc1ccc(NC(=O)c2cc(-c3ccc(C)o3)nc3ccccc23)cc1OC | i | 22.4µM | ? | 56.2µM | i | ?
COc1c(C)cccc1C(=O)Nc1sc2c(c1C(N)=O)CCCC2 | nt | nt | nt | nt | nt | i
COc1cc2[nH]c(=O)n(C3CCCCC3)c(=O)c2cc1OC | i | i | i[12.7 µM] | i | i | i
COc1nc2cc(C)c(C)cc2nc1C(=O)Nc1cc(C)cc(C)c1 | nt | nt | nt | nt | nt | i
CCCOc1ccc(NC(=O)Cc2ccc(S(=O)(=O)N3CCOCC3)s2)cc1OCCC | i | nt | 79µM | ? | i | i
O=C(Cc1cccc(F)c1)N1CCC(n2cc(-c3nc(C4CC4)no3)nn2)CC1 | nt | nt | nt | nt | nt | i
CS(=O)(=O)c1ccc(C(=O)OCC(=O)NC2CCS(=O)(=O)C2)cc1[N+](=O)[O-] (stereo unspecified) | i | i | i | i | i | i
O=C(Nc1ccccc1)C1CCN(c2nccs2)CC1 | i | i | 50µM | i | i | i
COc1cc(C2CC(=O)Oc3ccc(O)cc32)cc(OC)c1OC (stereo unspecified) | nt | 50µM | 16µM | nt | nt | nt
O=C1Nc2ccc(-c3cccc(C(F)(F)F)c3)cc2C(=O)N2CCN(C(=O)c3ccccc3)C[C@H]12 | nt | nt | nt | nt | nt | i
CCCCC(=O)NNC(=S)NC(=O)c1ccc([N+](=O)[O-])cc1 | ? | 20µM | 2.82µM | 31.6µM | ? | ?
COc1ccc(-c2ccc([C@H]3[C@H]4C=CC[C@@H](C)[C@@H]4C(=O)N3Cc3ccccc3)c(F)c2)cc1OC | i | 22.4µM | ? | i | i | i
COC(=O)C1(CO)NC(c2ccc(C)cc2)C2C(=O)N(c3ccccc3)C(=O)C21 (stereo unspecified) | i | i | i | i | i | i
COc1ccc(/C=N/Nc2nc3ccccc3o2)cc1O | i | ? | 40µM | i | i | i
COc1cccc(-c2cc3c(-n4cccc4)ncnc3o2)c1 | i | 22µM | i | i | i | i
COC(=O)c1ccc(NC(CC(C)C)C(=O)OC)c([N+](=O)[O-])c1 (stereo unspecified) | ? | i | 40µM | ? | i | i
Cc1ccc(CN(C)C(=O)c2cc(Br)c(Br)s2)o1 | i | 79µM | 45µM | i | i | ?
Cc1ccnc(NC(c2cc(C)ccc2O)c2ccc3cccnc3c2O)c1 (stereo unspecified) | 22µM | nt | 10µM | 28µM | i | i
CC(C)C[C@H](NC(=O)OC(C)(C)C)c1n[nH]c(=S)n1N | i | i | 10µM | i | i | i
O=C(NCc1ccco1)c1csc(Nc2ccccc2Cl)n1 | ? | 28.2µM | 31.6µM | i | i | ?
CCc1ccc(N(CC)C(=O)c2sc3nc4n(c(=O)c3c2C)CCCC4)cc1 | 25µM | nt | 16µM | 79µM | i | ?
COc1ccc2[nH]c3c4c(ccc3c2c1)C(=O)C=CC4=O | 40µM | 6.3µM | nt | ? | ? | ?
CNC(=O)NC(=O)CN(C)Cc1ccsc1 | nt | nt | nt | nt | nt | i
CC(=O)c1c(C)[nH]c(C2=NNC(=NC(C)(C)C)SC2)c1C | nt | 22µM | 32µM | i | i | i
Cc1ccc(NC(=O)c2cc(=O)c3ccc(C)cc3o2)c(C)c1 | nt | nt | nt | nt | nt | i
